Here are results for twelve compounds from PubChem BioAssay (NCI).

The structures appear in SMILES notation. Values joined by “and” are separate entries in the source; they are usually repeats but may differ in a detail not shown here. Equal values may be shown once. The panel holds about 83,000 compounds, 20% with a hit somewhere; the sample as a whole holds those more often.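 Results are percent growth after 48 hours of single-concentration exposure. 100 means growth as in untreated cells, lower positive values show inhibition; negative values down to -100 show cell death.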 Active and inactive are the calls of the source. How the source made its calls: active means growth percent below 10; inactive means the rest.

Common to all, as to assay: NCI-60 one-dose screen, 48 h (100 = growth as untreated, 0 = no growth, -100 = all killed)
Holding throughout (conditions): 10 µM unless noted

Assay [1] concerns SR leukemia.
Assay [2] deals with RPMI-8226 leukemia.
The subject of assay [3] is OVCAR-8 ovarian.
Assay [4] deals with OVCAR-5 ovarian.
Assay [5] has as its system OVCAR-4 ovarian.
Assay [6] concerns SK-OV-3 ovarian.
The test system of assay [7] is IGROV1 ovarian.
In assay [8] the test system is OVCAR-3 ovarian.
Assay [9] relates to HS 578T breast.
Assay [10] concerns NCI/ADR-RES ovarian.

Turning to `Nc1c(S(=O)(=O)O)cc(Br)c2c1C(=O)c1ccccc1C2=O`, the growth is 93.8% (inactive) and 91.4% (inactive) in assay [1]; 96.7% (inactive) and 104% (inactive) in [2]; 106% (inactive) and 92.1% (inactive) in [3]; 113% (inactive) and 101% (inactive) in assay [4]; 101% (inactive) and 111% (inactive) in assay [5]; 85.6% (inactive) and 102% (inactive) in assay [6]. Besides, the growth in assay [7] was 105% (inactive) and 88.9% (inactive); in assay [8], 102% (inactive) and 121% (inactive); in assay [9], 112% (inactive) and 94.3% (inactive); in [10] it was 108% (inactive) and 115% (inactive).
As to `CC1NC(C)c2ccc3ccccc3c2O1` (centres undefined), the growth was 96.8% (inactive) in [1]; 97.3% (inactive) in [2]; 104% (inactive) in [3]; 108% (inactive) in [4]; 111% (inactive) in [5]; 106% (inactive) in assay [6]. The growth in assay [7] was 115% (inactive); in assay [8], 106% (inactive); in assay [9] it was 108% (inactive); in assay [10], 105% (inactive).
As for `COc1ccc(/C=C/C(=O)O)cc1OC`, the growth in assay [1] was 110% (inactive) and 106% (inactive); in assay [2], 102% (inactive) and 106% (inactive); in assay [3], 108% (inactive) and 103% (inactive); in assay [4] it was 106% (inactive) and 109% (inactive); in [5], 105% (inactive) and 113% (inactive); in [6], 103% (inactive) and 107% (inactive). In addition, the growth was 104% (inactive) and 115% (inactive) in [7]; 108% (inactive) and 104% (inactive) in assay [8]; 103% (inactive) and 102% (inactive) in assay [9]; 108% (inactive) and 105% (inactive) in assay [10].
As for `Cn1c(N)c(N=O)c(=O)n(C)c1=O`, the growth was 92.4% (inactive) and 91.7% (inactive) in [1]; 104% (inactive) and 116% (inactive) in assay [2]; 96.8% (inactive) and 104% (inactive) in [3]; 111% (inactive) and 104% (inactive) in assay [4]; 111% (inactive) and 103% (inactive) in assay [5]; 111% (inactive) and 118% (inactive) in assay [6]. Moreover, the growth in [7] is 105% (inactive); in assay [8] it was 109% (inactive) and 90.7% (inactive); in assay [9], 112% (inactive) and 94.4% (inactive); in [10], 97.6% (inactive).
As for `CC(=O)Oc1ccc(C2(c3ccc(OC(C)=O)cc3)C(=O)Nc3ccccc32)cc1`, the growth in assay [2] is 108% (inactive) and 75.1% (inactive); in assay [3], 27.1% (inactive) and 25.5% (inactive); in assay [4], 103% (inactive) and 89.5% (inactive); in assay [5], 6.67% (active) and -15.3% (active); in [6] it was 115% (inactive) and 114% (inactive); in [7], 65% (inactive) and 46.1% (inactive). Besides, the growth in [8] was -1.41% (active) and -3.11% (active); in assay [9], -18.5% (active) and -15.5% (active); in assay [10], 16.6% (inactive) and -4.21% (active).
`Cc1ccc([N+](=O)[O-])cc1Br`: the growth in assay [2] is 108% (inactive); in [3] it was 91.1% (inactive); in [4], 89.9% (inactive); in [5] it was 105% (inactive); in assay [6] it was 96.4% (inactive); in assay [7], 113% (inactive). In addition, the values for the growth in [8], in assay [9] and in assay [10] were 107% (inactive), 94.8% (inactive) and 108% (inactive), respectively.
With `CCOP(C)(=O)/C(Cc1ccc(OC)c(OC)c1)=N\O` (centres undefined), the growth in assay [2] is 99.3% (inactive); in assay [3] it was 114% (inactive); in [4] it was 96.6% (inactive); in assay [5], 107% (inactive); in assay [6], 115% (inactive); in assay [7], 104% (inactive). For the same compound, the growth was 111% (inactive) in assay [8] and 94.9% (inactive) in assay [9].
Regarding `O=C1c2ccccc2C(c2ccccc2)C1c1ccccc1` (centres undefined), the growth in assay [2] was 63.4% (inactive); in assay [3] it was 103% (inactive); in assay [4], 101% (inactive); in [5] it was 86.1% (inactive); in assay [6] it was 93.5% (inactive); in assay [7], 91.1% (inactive). Besides, the growth in [8] is 105% (inactive); in assay [9] it was 106% (inactive); in assay [10], 94.8% (inactive).
In the case of `Clc1ccc(/C=C/c2ccc3ccccc3n2)cc1`, the growth in assay [2] is 5.44% (active) and 63% (inactive) and 86.9% (inactive); in [3], 28.9% (inactive) and 86.1% (inactive) and 109% (inactive); in assay [4] it was 35.6% (inactive) and 92.6% (inactive) and 74.5% (inactive); in assay [5], 79% (inactive) and 88.3% (inactive) and 86.5% (inactive); in assay [6] it was 20.4% (inactive) and 83% (inactive) and 84.6% (inactive); in assay [7], 52.6% (inactive) and 27.6% (inactive) and 75.1% (inactive). Besides, the growth in [8] is -20.4% (active) and 106% (inactive) and 92.8% (inactive); in assay [9], -20% (active) and 168% (inactive) and 96.4% (inactive); in assay [10], 83.6% (inactive) and 92% (inactive) and 79.4% (inactive).
As to `COc1ccc(-n2[nH]c3c(cnc4ccccc43)c2=O)cc1`, the growth in assay [2] is 75.7% (inactive) and 106% (inactive); in [3], 101% (inactive) and 99.7% (inactive); in assay [4] it was 107% (inactive) and 108% (inactive); in assay [5] it was 111% (inactive) and 97.6% (inactive); in [6], 105% (inactive) and 99.4% (inactive); in assay [7], 87.6% (inactive) and 115% (inactive). In addition, the growth in [8] is 100% (inactive) and 116% (inactive); in assay [9], 117% (inactive) and 97.5% (inactive).
In the case of `N#Cc1ccc(/C=C/C(=O)c2ccccc2)cc1`, the growth is -35.6% (active) and -54.9% (active) in [2]; 98.9% (inactive) and 98.8% (inactive) in assay [3]; 108% (inactive) and 91.1% (inactive) in assay [4]; 95.2% (inactive) and 103% (inactive) in assay [5]; 123% (inactive) and 106% (inactive) in assay [6]; 55.4% (inactive) and 75.5% (inactive) in assay [8]. The growth in assay [9] was 128% (inactive) and 102% (inactive); in [10], 111% (inactive) and 95.8% (inactive).
As to `O=C1Cc2ccccc2C(=O)N1`, the growth was 48.9% (inactive) in [2]; 56.2% (inactive) in assay [3]; 96.1% (inactive) in assay [4]; 63.4% (inactive) in [5]; 98.9% (inactive) in assay [6]; 76.8% (inactive) in [7]. Besides, the growth was 76.3% (inactive) in assay [8], 103% (inactive) in assay [9] and 91.8% (inactive) in assay [10].
